Growth data for 8 compounds are collected here from PubChem BioAssay (NCI).

Some test systems named below: NCI-H23 lung; NCI-H226 lung; NCI-H322M lung; HOP-62 NSCLC; NCI-H460 lung; HOP-92 NSCLC; NCI-H522 lung; A549/ATCC NSCLC; 786-0 renal; COLO 205 colon; DU-145 prostate; K-562 leukemia; MALME-3M melanoma; MDA-MB-231 breast; RXF 393 renal; SF-268 CNS; SF-295 CNS; SF-539 CNS; UACC-257 melanoma; M14 melanoma.
Assay in all cases: NCI-60 one-dose screen, 48 h (100 = growth as untreated, 0 = no growth, -100 = all killed)
Settings in all cases: 10 µM unless noted

About 83,000 compounds went through this panel and 20% of them were active in at least one assay; those are over-represented in the sample as a whole.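 Percent growth is the endpoint: 0 to 100 indicates growth inhibition (40 means 60% inhibition), 0 means no net growth, and negative values indicate cell death.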 Values without a mark were called inactive. Calls of active or inactive are those of the source. How the source made its calls: active means growth percent below 10; inactive means the rest.

For the compound `CCN(CC)CCOc1nc2c3ccc(Cl)cc3nn2c2ccccc12`, the growth with NCI-H23 lung was 34.5%; in the assay with NCI-H226 lung, 47.1%; with NCI-H322M lung, 29.2%; in the assay on HOP-62 NSCLC it was 42.3%; with NCI-H460 lung, 11.4%; in the assay with HOP-92 NSCLC it was -3.36% (active). Besides, the growth in the assay with NCI-H522 lung was 27.9%; with A549/ATCC NSCLC, 16.3%; with 786-0 renal, 23.6%; in the assay on COLO 205 colon it was 4.4% (active); with DU-145 prostate, 26.4%; with K-562 leukemia, 1.82% (active). Besides, the growth in the assay on MALME-3M melanoma is 35.8%; in the assay on MDA-MB-231 breast, 21.3%; in the assay on RXF 393 renal, 7.71% (active); with SF-268 CNS it was 44.6%; with SF-295 CNS it was 29%; in the assay on SF-539 CNS, 17.8%. Further, the growth with UACC-257 melanoma is 16.1%; with M14 melanoma, 44.5%.

Consider `CCc1ccc(CCC(=O)Nc2ncc(Cc3ccc(Cl)cc3)s2)o1`, for which the growth is 54.9% in the assay with NCI-H23 lung; 61.8% with NCI-H226 lung; 52% with NCI-H322M lung; 30.9% in the assay on HOP-62 NSCLC; 6.53% (active) in the assay with NCI-H460 lung; 69.8% with HOP-92 NSCLC. The growth with NCI-H522 lung was -3.33% (active); in the assay with A549/ATCC NSCLC, 29.6%; with 786-0 renal, 41.2%; in the assay on COLO 205 colon, 12.3%; in the assay on DU-145 prostate, 14.4%; in the assay on K-562 leukemia it was 10.9%. The growth with MALME-3M melanoma is 46.4%; in the assay on MDA-MB-231 breast, 60.7%; with RXF 393 renal, -12.8% (active); in the assay with SF-268 CNS it was 58.4%; in the assay with SF-295 CNS, 17%; in the assay with SF-539 CNS, 2.47% (active). For the same compound, the values for the growth in the assay on UACC-257 melanoma and with M14 melanoma were 56.6% and 8.78% (active), respectively.

For the compound `COc1ccc(Cl)cc1Nc1nc(C(F)(F)F)ccc1C(=O)N/N=C/c1ccccc1Cl`, the growth in the assay with NCI-H23 lung was 16.9%; in the assay with NCI-H226 lung, 17.3%; with NCI-H322M lung it was 1.34% (active); in the assay on HOP-62 NSCLC, 18.3%; with NCI-H460 lung it was 4.25% (active); in the assay on HOP-92 NSCLC, -47.7% (active). Moreover, the growth is -13.9% (active) in the assay on NCI-H522 lung; 10.9% in the assay with A549/ATCC NSCLC; 11.8% in the assay with 786-0 renal; -59.5% (active) in the assay on COLO 205 colon; 14.6% in the assay with DU-145 prostate; 2.37% (active) with K-562 leukemia. Besides, the growth with MALME-3M melanoma is 11%; in the assay on MDA-MB-231 breast it was -7.46% (active); in the assay on RXF 393 renal, 0.498% (active); with SF-268 CNS it was 13.6%; with SF-295 CNS, -12.1% (active); in the assay with SF-539 CNS, -7.07% (active). For the same compound, the growth with UACC-257 melanoma was 2.7% (active); with M14 melanoma, 15.2%.

For `CCOC(=O)n1cc(-c2nonc2-c2cn(C)c3ccccc23)c2ccccc21`, the growth with NCI-H23 lung was 55%; in the assay on NCI-H226 lung, 75.4%; in the assay on NCI-H322M lung it was 44%; in the assay on HOP-62 NSCLC, 34.5%; in the assay with NCI-H460 lung, 14.5%; in the assay on HOP-92 NSCLC, 54.4%. Further, the growth in the assay with NCI-H522 lung was 18.4%; with A549/ATCC NSCLC it was 40.1%; in the assay with 786-0 renal, 48%; in the assay with COLO 205 colon, 24.3%; in the assay with DU-145 prostate it was 57.2%; in the assay on K-562 leukemia it was 11.2%. In addition, the growth in the assay on MALME-3M melanoma was 41%; in the assay on MDA-MB-231 breast it was 46%; with RXF 393 renal, 63.5%; in the assay with SF-268 CNS, 54%; with SF-295 CNS, 27.8%; in the assay on SF-539 CNS, 21.9%. The growth in the assay on UACC-257 melanoma was 68.9%; with M14 melanoma, 21.5%.

For the compound `O=C(Cn1nnc2ccccc21)N/N=C/c1ccccc1F`, the growth in the assay with NCI-H23 lung was 105%; in the assay on NCI-H226 lung it was 85.8%; in the assay with NCI-H322M lung, 93.6%; in the assay with HOP-62 NSCLC, 102%; in the assay with NCI-H460 lung it was 104%; with HOP-92 NSCLC it was 103%. Moreover, the growth with NCI-H522 lung is 84.9%; in the assay on A549/ATCC NSCLC, 89.2%; with 786-0 renal, 97.5%; in the assay with COLO 205 colon it was 113%; in the assay with DU-145 prostate, 107%; in the assay on K-562 leukemia it was 94.3%. Besides, the growth was 102% with MALME-3M melanoma; 91.1% with MDA-MB-231 breast; 101% in the assay with RXF 393 renal; 93.9% in the assay with SF-268 CNS; 111% in the assay with SF-295 CNS; 102% in the assay on SF-539 CNS. In addition, the figures for the growth with UACC-257 melanoma and in the assay on M14 melanoma were 93% and 108%, respectively.

On to `COc1ccc(Nc2ncccc2NC(=O)c2cn(Cc3cccc(Oc4ccccc4)c3)nn2)cc1OC`, for which the growth is 76% with NCI-H23 lung; 92.4% with NCI-H226 lung; 83.7% in the assay on NCI-H322M lung; 88% in the assay with HOP-62 NSCLC; 97.4% with NCI-H460 lung; 81.6% in the assay with HOP-92 NSCLC. In addition, the growth with NCI-H522 lung was 77.1%; in the assay on A549/ATCC NSCLC it was 86.7%; in the assay on 786-0 renal it was 90.5%; in the assay with COLO 205 colon, 81.4%; in the assay on DU-145 prostate, 84%; in the assay with K-562 leukemia, 28.7%. Besides, the growth with MALME-3M melanoma was 87.4%; with MDA-MB-231 breast it was 67.9%; with RXF 393 renal it was 86.3%; in the assay with SF-268 CNS it was 61.7%; in the assay with SF-295 CNS, 84.2%; with SF-539 CNS it was 95%. For the same compound, the growth in the assay on UACC-257 melanoma is 92.4%; with M14 melanoma it was 72.5%.

With `CCCn1c(=S)sc2c1nc(C)n1c(Nc3ccccc3)nnc21`, the growth is 26.6% in the assay on NCI-H23 lung; 66.9% in the assay with NCI-H226 lung; 83.9% with NCI-H322M lung; 75.5% in the assay on HOP-62 NSCLC; 45.3% in the assay with NCI-H460 lung; 48.9% with HOP-92 NSCLC. Also, the growth in the assay on NCI-H522 lung was 12.4%; with A549/ATCC NSCLC it was 66.1%; in the assay with 786-0 renal, 54.8%; in the assay on COLO 205 colon, 128%; with DU-145 prostate, 109%; in the assay with K-562 leukemia it was 37.6%. Further, the growth is 65.4% in the assay on MALME-3M melanoma; 84.5% with MDA-MB-231 breast; 29.3% in the assay on RXF 393 renal; 99.4% in the assay on SF-268 CNS; 51.7% in the assay with SF-295 CNS; 62.9% with SF-539 CNS. In addition, the growth was 75.3% with UACC-257 melanoma and 89.1% in the assay on M14 melanoma.

`CC(C)c1ccc(NC(=O)Nc2ccc(NC(=O)c3ccccc3N)cc2)cc1`: the growth in the assay with NCI-H23 lung was 59.5%; with NCI-H226 lung, 74.3%; in the assay with NCI-H322M lung, 55%; in the assay on HOP-62 NSCLC it was 22.6%; in the assay with NCI-H460 lung, 22.7%; with HOP-92 NSCLC it was 74.2%. Besides, the growth in the assay on NCI-H522 lung is 26.8%; in the assay with A549/ATCC NSCLC, 50%; in the assay with 786-0 renal, 8.19% (active); in the assay with COLO 205 colon, 61.8%; in the assay with DU-145 prostate, 79.2%; in the assay on K-562 leukemia it was 18.2%. The growth is 72.9% with MALME-3M melanoma; 50.1% in the assay with MDA-MB-231 breast; -25.1% (active) in the assay with RXF 393 renal; 51.8% in the assay on SF-268 CNS; -27.3% (active) in the assay with SF-295 CNS; 30.1% with SF-539 CNS. For the same compound, the growth with UACC-257 melanoma was 58.6%; with M14 melanoma it was 34%.
